Assay [1] can be described thus: OV-KATE Cancer Cell Toxicity qHTS against the NCATS CANVASS Library (AID 1347345). Further: potency means the concentration at half of the fitted maximal effect. The method, boiled down: (§1)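 Viability read-out: CellTiter-Glo luminescence after 72 h compound exposure at 37 °C/5% CO2. Cells plated at 1000/well, 4 h pre-incubation; 11-point titration. Bortezomib served as control.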
(qHTS replaces the single test concentration by a dilution series.)

The nature of assay [2]: U-118MG Cancer Cell Toxicity qHTS against the NCATS CANVASS Library (AID 1347351). Further: potency means the concentration at half of the fitted maximal effect. The method, boiled down: as §1
Assay [3] can be described thus: COV-362 Cancer Cell Toxicity qHTS against the NCATS CANVASS Library (AID 1347352). Further: potency means the concentration at half of the fitted maximal effect. The gist of the method: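 qHTS cytotoxicity: compounds tested in 11 concentrations on 1000 seeded cells per well over 72 h; bortezomib served as control; signal from CellTiter-Glo luminescence.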
A short description of assay [4]: HPAF-II 24hr Apoptosis Induction qHTS against the NCATS CANVASS Library (AID 1347356). The method, boiled down:
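Apoptosis induction in HPAF-II pancreatic cancer cells is measured as caspase-3/7 luminescence after a 24-hour exposure to compounds.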

Assay [5] can be described thus: HPAF-II 12hr Apoptosis Induction qHTS against the NCATS CANVASS Library (AID 1347358). The gist of the method:
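Apoptosis in HPAF-II pancreatic cancer cells is scored as caspase 3/7 luminescence following a 12-hour exposure to an 11-point compound series.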

The nature of assay [6]: HEK293 24hr Apoptosis Induction qHTS against the NCATS CANVASS Library (AID 1347359). The gist of the method: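 Caspase-3/7 activation measured as luminescence from the DEVD-based Caspase-Glo reagent, 15 min at room temperature, following 24-hour compound treatment of HEK293 cells.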
Assay [7] can be described thus: HPAF-II 18hr Apoptosis Induction qHTS against the NCATS CANVASS Library (AID 1347360). The method, boiled down: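 Caspase-3/7 activation was measured with luminescent Caspase-Glo 3/7 reagent (15 min, RT) in HPAF-II cancer cells (500 cells/well). Before detection, cells had been treated for 18 h at 37 C with compounds (11 points).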
Assay [8] in a line: HEK293 12hr Apoptosis Induction qHTS against the NCATS CANVASS Library (AID 1347361). The method, boiled down: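 HEK293 cells (500/well, DMEM + 10% FBS) were exposed to natural products across an 11-point series for 12 hours at 37 degrees C. Caspase-3/7 activity was then measured with DEVD luciferase luminescence after 15 min at room temperature.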
In assay [9] the target is Luciferin 4-monooxygenase (Photinus pyralis) (UniProt P08659). The assay can be described thus: Firefly luciferase counterscreen qHTS: Assay Interference Panel against the NCATS CANVASS Library (AID 1347363). Further: series mostly up to about 57 µM. The gist of the method:
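Luminescence inhibition readout: compounds (11-point qHTS) sat 15 min at room temperature with substrate mix (0.013 mM luciferin and ATP), then firefly luciferase was added and signal read 5 min later.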
In general terms: A counterscreen serves to expose hits that act by an unwanted route or on another target.

Assay [10] can be described thus: KB-3-1 Cancer Cell Toxicity qHTS against the NCATS CANVASS Library (AID 1347366). Further: nearly all actives have a fitted effect of over 75% in size. Further: potency means the concentration at half of the fitted maximal effect. The method, boiled down: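 CellTiter-Glo luminescence measured viability after 72 h at 37C. KB-3-1 cells were seeded at 500 per well in DMEM/10% FBS.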
Assay [11] is described as follows: qHTS for ATAD5 Agonist screened against the NCATS CANVASS Library (AID 1347367).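 Further: luciferase reporter driven by ATAD5 which rises upon DNA damage.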 The gist of the method: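 Genotoxicity via ATAD5-luciferase luminescence after 16 h compound exposure (11-point series) at 37C in HEK293T-ATAD5 cells. CellTiter-Fluor viability read precedes the luminescence read; MMS serves as positive control.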
Assay [12] is described as follows: MCF7 Cancer Cell Toxicity qHTS against the NCATS CANVASS Library (AID 1347369). Further: potency means the concentration at half of the fitted maximal effect. The gist of the method: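 Cytotoxicity was measured as CellTiterGlo luminescence (ATP) after 72 h at 37 °C. The cells were MCF7 at 500 per well, with an 11-point compound concentration series.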
A short description of assay [13]: J3T Cancer Cell Toxicity qHTS against the NCATS CANVASS Library (AID 1347371). The gist of the method:
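Viability of the J3T glioma line from dog is scored by ATP luminescence after a 72 hr incubation with natural products.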

Assay [14] has as its target Nuclear receptor subfamily 1 group I member 3 (Homo sapiens) (UniProt Q14994). The assay can be described thus: qHTS for Constitutive Androstane Receptor (CAR) Antagonist screened against the NCATS CANVASS Library (AID 1347372).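 Further: cells stimulated with 50 nM CITCO agonist so inhibition reflects antagonism; luciferase from CYP2B6 promoter reporter driven by hCAR in HepG2 cells; series mostly up to about 46 µM.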 The gist of the method: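 HepG2-CYP2B6-hCAR double-stable cells plated, 4hr attach; cpd pin-transferred; CITCO 50 nM final; 24hr 37C/5% CO2; CellTiter-Fluor 1hr (fluorescence), then ONE-Glo luminescence.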

Assay [15] shares this target. The experiment in a line: qHTS for Constitutive Androstane Receptor (CAR) Agonist screened against the NCATS CANVASS Library (AID 1347373).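 Further: every well also contained 1.5 µM PK11195 alongside the test compound.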 The gist of the method:
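CAR agonism is scored as CYP2B6-promoter luciferase induction in a double-stable transfected HepG2 line, where 1.5uM PK11195 is included in each well. Compounds were tested over a 24hr exposure.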

Assay [16] is described as follows: 10-beta competent E. coli microbial cell viability qHTS against the NCATS CANVASS Library (AID 1347376). Further: series mostly up to about 46 µM. The method, boiled down: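 Cytotoxicity toward competent E. coli is scored from cellular ATP content via BacTiter-Glo luminescence following overnight compound exposure at 37C, 5% CO2.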
Assay [17] can be described thus: qHTS for H2AX Agonists against the NCATS CANVASS Library (AID 1347378). The gist of the method:
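Phospho-H2AX (S139) in CHO-K1 lysates measured by HTRF, reported as 665/615 nm emission ratio after 24 hr antibody incubation at room temperature. Cells were first treated with a compound series for 3 hr at 37C (0.76% DMSO final).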

Assay [18] in a line: qHTS for Inflammasome Signaling Inhibitors: IL-1-beta AlphaLISA screen against the NCATS CANVASS Library (AID 1347379).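 Further: human THP-1 cells primed with LPS then triggered with ATP.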 The gist of the method: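 Human THP-1 cells were pretreated 1 hr at 37 °C with compounds (up to 57.5 uM final), then stimulated with LPS (250 ng/mL final) and ATP (1.25 mM final). Secreted IL-1B was read by AlphaLISA after 16 hr.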
Assay [19] can be described thus: Inflammasome Signaling qHTS Counterscreen: IL-1-beta AlphaLISA counterscreen against the NCATS CANVASS Library (AID 1347381).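 Further: cell-free check with purified IL-1β in medium and no THP-1 cells; series mostly up to about 57 µM.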 The gist of the method: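 To flag interference with the AlphaLISA read-out, a known amount of purified IL-1-beta (4 pg) replaced cell supernatant. Detection used anti-IL-1-beta acceptor beads, biotinylated antibody and streptavidin donor beads at room temperature.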

A short description of assay [20]: Viability qHTS for inhibitors of the SERCaMP assay screened against the NCATS CANVASS Library (AID 1347400). Further: nearly all actives have a fitted effect of over 70% in size. Further: potency means the concentration at half of the fitted maximal effect. The gist of the method: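 Cytotoxicity counter-screen: ATP content (CellTiter-Glo luminescence) of SH-SY5Y-GLuc SERCaMP MJH297 cells after 48 h at 37C with compounds in an 11-point qHTS series.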

These results are taken from PubChem BioAssay (NCATS).

Results filed as inconclusive are left out. Active and inactive are the calls of the source. The call rests on the fitted dose curve; in most records, active means well fitted curve in the direction sought with a large enough effect; inconclusive means small, poorly fitted or top-dose-only effect, or another doubt; inactive means no such curve, though single readings can be large; an effect the other way counts as inactive or inconclusive.

Chain of Luciferin 4-monooxygenase (Photinus pyralis) (P08659 whole entry, looked up): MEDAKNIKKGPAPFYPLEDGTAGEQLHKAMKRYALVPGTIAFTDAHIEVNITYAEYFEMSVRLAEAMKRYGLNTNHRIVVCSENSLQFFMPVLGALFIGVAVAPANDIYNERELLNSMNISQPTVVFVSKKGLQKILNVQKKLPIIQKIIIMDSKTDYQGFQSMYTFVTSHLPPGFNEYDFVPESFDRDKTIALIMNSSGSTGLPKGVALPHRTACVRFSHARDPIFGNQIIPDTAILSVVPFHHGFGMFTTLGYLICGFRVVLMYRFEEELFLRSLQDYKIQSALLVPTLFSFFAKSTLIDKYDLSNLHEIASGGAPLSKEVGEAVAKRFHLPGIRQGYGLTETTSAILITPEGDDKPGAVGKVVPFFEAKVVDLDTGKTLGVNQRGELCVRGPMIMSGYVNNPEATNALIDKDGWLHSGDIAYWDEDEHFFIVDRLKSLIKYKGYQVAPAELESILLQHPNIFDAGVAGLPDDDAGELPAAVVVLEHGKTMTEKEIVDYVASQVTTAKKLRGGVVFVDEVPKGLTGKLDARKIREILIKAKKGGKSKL
Chain of Nuclear receptor subfamily 1 group I member 3 (Homo sapiens) (Q14994 whole entry, looked up): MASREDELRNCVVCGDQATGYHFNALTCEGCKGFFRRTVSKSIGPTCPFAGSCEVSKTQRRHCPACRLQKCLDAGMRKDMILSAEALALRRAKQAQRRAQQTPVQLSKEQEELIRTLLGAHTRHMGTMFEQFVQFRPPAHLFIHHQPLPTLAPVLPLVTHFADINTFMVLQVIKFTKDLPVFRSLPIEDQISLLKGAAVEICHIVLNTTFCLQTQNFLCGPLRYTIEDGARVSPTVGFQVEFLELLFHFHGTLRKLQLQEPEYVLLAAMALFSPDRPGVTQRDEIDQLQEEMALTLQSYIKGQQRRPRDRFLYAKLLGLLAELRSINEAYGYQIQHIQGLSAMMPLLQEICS

Consider `O=c1cc(-c2ccc(O)c(O[C@@H]3O[C@H](CO)[C@@H](O)[C@H](O)[C@H]3O)c2)oc2cc(O[C@@H]3O[C@H](CO)[C@@H](O)[C@H](O)[C@H]3O)cc(O)c12`, for which the Potency result in assay [1], in assay [2], in assay [3], in assay [5], in assay [6] and in [7] was “inactive” in each case. Also, the Potency result in [8], in assay [9], in assay [10], in assay [11], in [12] and in [13] was “inactive” throughout. Further, the Potency entry in [14], in assay [17], in [18] and in [20] was “inactive” in each case. In addition, the result in assay [4], in assay [15], in [16] and in [19] was inactive.

Regarding `C=C(NC(=O)c1csc(-c2nc3c(cc2O)-c2nc(cs2)C(=O)NC(C(C)O)C(=O)N/C(=C(\C)O)c2nc(cs2)C(=O)NC2c4nc(cs4)C(=O)NC(COC(=O)c4c5c6c(cccc6n4O)COC(=O)[C@@H](OC4C[C@](C)(O)[C@H](N(C)C)[C@H](C)O4)C2OC5)c2nc-3cs2)n1)C(N)=O` (stereo partly drawn), the Potency result in assay [1], in assay [2], in assay [3], in [5], in assay [6] and in assay [7] was “inactive” each time. In addition, the Potency result in [8], in assay [9], in assay [10], in [11], in [12] and in assay [13] was “inactive” each time. The Potency result in assay [14], in [17], in assay [18] and in assay [20] was “inactive” in each case. For the same compound, the compound was called inactive in [4], in [15], in assay [16] and in assay [19].

Consider `C=CC(C)(C)C(=O)[C@@H](C)[C@@H]1CC[C@](C)(C=C)O1`, for which the Potency result in assay [1], in assay [2], in assay [3], in assay [5], in [6] and in assay [7] was “inactive” each time. Besides, the Potency result in [8], in assay [9], in assay [10], in assay [11], in assay [12] and in assay [13] was “inactive” in each case. Besides, the Potency result in [14], in assay [17], in assay [18] and in assay [20] was “inactive” in each case. Also, the compound was called inactive in assay [4], in assay [15], in [16] and in assay [19].

As for `CCC[C@@H](C)/C=C(\C)[C@H](O)[C@H](C)/C=C/CC[C@@H](O)[C@H](C)[C@H](O)[C@H](C)[C@H](O)[C@H](C)[C@H]1O[C@H]([C@H](C)C(=O)O)CC[C@@H]1C`, the Potency in [1] is 3.75 µM (active); in assay [2], 16.8 µM (active); in assay [3] it was 5.94 µM (active); in [10], 11.8 µM (active); in [12], 16.5 µM (active); in [20], 27 µM (active). Further, the compound was classed as inactive in assay [4], in assay [15], in assay [16] and in assay [19]. The Potency result in assay [5], in [6], in assay [7], in assay [8], in assay [9] and in assay [11] was “inactive” each time. For the same compound, the Potency result in assay [13] and in assay [17] was “inactive” in each case.

Turning to `O=Cc1ccc2n1C[C@@]1(OC2)O[C@H](CO)[C@@H](O)[C@@H]1O`, the Potency entry in [1], in assay [2], in assay [3], in assay [5], in [6] and in assay [7] was “inactive” throughout. In addition, the Potency entry in [8], in assay [9], in assay [10], in assay [11], in [12] and in [13] was “inactive” each time. The Potency entry in [14], in [17], in assay [18] and in [20] was “inactive” in each case. The compound was called inactive in assay [4], in [15], in assay [16] and in [19].
